Sampled rows, rich in hits. Any-hit rate of the full collection: about 21%.
IL1B secr inh = blocks inflammasome-driven IL-1 beta release. THP-1 LPS/ATP IL-1B secretion, AlphaLISA, 16 h; stronger effect = lower value. activity change, % at 57.5 µM. hit rate 4.7% among 360,000; in the data active = activity change below about -50%; inconclusive = mostly about -30% to -49%; note: % is set by controls: 0 for no effect and ±100 for the full control effect
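THP-1 cells pretreated 1 hr with compounds (up to 57.5 uM final), then stimulated with LPS (250 ng/mL final) plus ATP (1.25 mM final); secreted IL-1B measured by AlphaLISA after 16 hr, decreased signal indicating inhibition.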
D3 antag = D3 dopamine receptor (human) antagonism. P35462. hit rate 2.5% among 360,000. max response, negative = inhibition, %. D3R cells, DiscoveRx beta-arrestin luminescence, antagonist mode; stronger effect = lower value. AID 652054; in the data active = max response below about -50%; inconclusive = no clear call, values can overlap the other calls; note: % is set by controls: 0 for no effect and ±100 for the full control effect
Target sequence (P35462 whole entry, looked up): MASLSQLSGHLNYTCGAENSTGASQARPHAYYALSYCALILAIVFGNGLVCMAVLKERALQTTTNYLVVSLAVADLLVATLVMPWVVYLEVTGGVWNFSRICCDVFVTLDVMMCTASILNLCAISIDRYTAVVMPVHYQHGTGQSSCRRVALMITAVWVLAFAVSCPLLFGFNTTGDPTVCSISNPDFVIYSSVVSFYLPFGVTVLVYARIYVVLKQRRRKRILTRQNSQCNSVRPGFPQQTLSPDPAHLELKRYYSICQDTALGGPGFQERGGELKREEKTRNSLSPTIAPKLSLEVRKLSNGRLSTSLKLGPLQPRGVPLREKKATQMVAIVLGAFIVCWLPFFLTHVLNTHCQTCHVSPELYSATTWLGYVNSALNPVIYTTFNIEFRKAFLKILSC
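Cells expressing the human receptor were seeded at 1500 cells/well, incubated overnight at 37 degrees C in 5% CO2, then exposed to library compounds with dopamine controls for 90 minutes at 37 degrees C before luminescent detection.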
DRD3 agonist = activates the human D3 dopamine receptor. D3R DiscoveRx beta-arrestin cells, luminescence, 90 min. hit rate 0.58% among 410,000. max activation, %. AID 652048; in the data active = max activation above about 30%; note: 0% is about no effect
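Agonist-mode cell screen: cells plated at 1500/well and incubated overnight at 37 °C, then exposed to library compounds for 90 min at 37 °C. Detection reagent was added for 30–60 min at room temperature, and luminescence was read.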
TDP1 cell noCPT = qHTS for Inhibitors of human tyrosyl-DNA phosphodiesterase 1 (TDP1): qHTS in cells in absence of CPT. DT40 Tdp1-/- hTDP1 cells, no CPT, ATP luminescence, 48 h. Potency, µM (top dose mostly 46.2 µM), inactives show at the top dose activity change, negative = growth inhibition, actives largely listed as inhibitors. hit rate 15% among 420,000. AID 686978, 2013; note: potency is the fitted concentration of half-maximal effect; % is set by controls: 0 for no effect and ±100 for the full control effect; nearly all actives have a fitted effect of over 55% in size
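Compound effects on proliferation are scored in DT40 Tdp1-/-;hTDP1 cells in the absence of CPT. ATP levels (CellTiter-Glo luminescence) are recorded after a ≥48 hr, 37 °C incubation.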
ClpP mod = qHTS Assay for Activators of ClpP; purified B. subtilis ClpP, FRET peptide cleavage, 20 min; Potency, µM (titrated, usually from 57.5 µM), without a hit: top-dose activity change, negative = active; hit rate 1.9% among 340,000; active = well fitted falling curve with a large enough effect; inconclusive = small, poorly fitted or top-dose-only effect; inactive = no such curve, though single readings can be large or run the other way; note: potency is the fitted concentration of half-maximal effect; the source files actives as falling curves though it sought activators and does not explain the sign; nearly all actives have a fitted effect of over 65% in size
Target sequence (P80244 whole entry, looked up): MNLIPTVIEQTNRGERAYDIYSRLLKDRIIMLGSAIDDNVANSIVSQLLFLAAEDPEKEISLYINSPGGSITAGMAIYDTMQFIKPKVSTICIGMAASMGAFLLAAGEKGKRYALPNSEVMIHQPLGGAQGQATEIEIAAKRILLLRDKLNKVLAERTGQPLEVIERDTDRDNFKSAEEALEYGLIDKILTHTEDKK
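FRET quenching reversal measured ClpP activation: 10 microg/mL B. subtilis ClpP at pH 8 with the FRET-FV decapeptide, read at 430 nm after 320 nm excitation. The 20-min minus 0-min signal was scaled between DMSO/no-enzyme wells and ADEP (5.8 microM final).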
TDP1 cell CPT = growth inhibition of DT40 Tdp1-/-;hTDP1 cells with camptothecin (screen for TDP1 inhibitors); chicken DT40 Tdp1-/-;hTDP1 cells + 20 nM CPT, ATP luminescence, 48 h; Potency, µM (doses to about 46.2 µM), for the others: at the highest dose activity change, negative = growth inhibition, actives largely listed as inhibitors; hit rate 12% among 420,000; note: potency is the fitted concentration of half-maximal effect; % is set by controls: 0 for no effect and ±100 for the full control effect; nearly all actives have a fitted effect of over 55% in size
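Cell growth measured by CellTiter-Glo luminescence after a minimum 48 h, 37 C compound exposure with 20 nM CPT in Tdp1-knockout DT40 cells stably expressing hTDP1, seeded 400/well; qHTS titration format.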
Active calls of the source: *; ? = inconclusive; nt = no result shown. Unless noted, calls come from the whole dose curve; as a rule, active = well fitted inhibition curve with a large enough effect; inconclusive = small, poorly fitted or top-dose-only effect; inactive = flat fitted curve, though single readings scatter.

SMILES	IL1B secr inh	D3 antag	DRD3 agonist	TDP1 cell noCPT	ClpP mod	TDP1 cell CPT
N#CC1(NC(=O)COC(=O)Cc2c[nH]c3ccccc23)CCCCC1	10.7	-22.8	-3.8	-25.2%	-3.2%	-7.0%
COc1ccc(C(NC(=O)CC(C)C)NC(=O)CC(C)C)cc1OC	-9.7	-12.0	8.2	11.3%	0.6%	-1.2%
CC1CCCCN1CCCNC(=O)Cn1ncc2c3ccccc3n(Cc3ccccc3F)c2c1=O (centres undefined)	nt	nt	-8.4	18.4µM*	4.4%	?
CSCCC(NC(=O)/C(=C/c1ccco1)NC(=O)c1ccc(Br)o1)C(=O)O (centres undefined)	19.3	33.9	0.2	-4.7%	0.2%	0.2%
COc1ccc(C2CC(=O)C3=C(C2)Nc2ccccc2NC3c2coc3ccccc3c2=O)cc1OC (centres undefined)	?	?	-0.6	25.9µM*	0.6%	16.4µM*
Cc1c(O)ccc(/C(Cc2ccc3ccccc3n2)=N\O)c1O	-66.8*	5.1	-1.6	20.6µM*	0.6%	20.6µM*
Cn1nc(CC(=O)Nc2ncc(Br)s2)c2ccccc2c1=O	14.7	16.0	3.7	?	-2.7%	10.3µM*
COc1ccc(/C=N/OCC(=O)N2CCCC2)c(OC)c1	0.9	14.5	-9.6	-18.4%	-11.7%	1.0%
CCOC(=O)Cn1nnc2c(sc3nc4c(c(-c5ccccc5)c32)CCC4)c1=O	-3.7	-26.3	0.2	16.4µM*	-1.6%	20.6µM*
CC(C)NC(=O)C1(C)CSCC(=O)N1Cc1cccs1 (centres undefined)	-23.5	7.5	0.4	0.8%	1.4%	24.9%
Cc1ccccc1Cn1c(=N)n(CC(O)c2ccco2)c2ccccc21 (centres undefined)	-77.1*	-16.4	1.0	14.6µM*	-3.3%	18.4µM*
Cc1noc(/C=C/N(C)C)c1S(=O)(=O)N1CCCC(C(=O)NC2CCCCC2C)C1 (centres undefined)	-13.1	-1.9	-3.2	20.6µM*	0.5%	?
COc1cc2c(cc1OC)CN(C1CCCN(Cc3cc(Cl)ccc3O)C1)CC2 (centres undefined)	-0.2	-14.8	-11.2	?	-25.4%	16.4µM*
Cn1c2ccccc2c2cc(/C=N/NC(=O)c3ccccc3F)ccc21	-2.4	17.3	-1.9	?	4.5%	23.1µM*
Cc1cc(C)c(OCCCCN(C)Cc2ccccc2)c(C)c1	-2.2	?	-22.0	23.1µM*	1.3%	?
CC(C)(C)n1nnnc1C(c1ccccc1)N1CCN(c2ncc(C(F)(F)F)cc2Cl)CC1 (centres undefined)	0.6	3.8	2.4	?	-0.5%	?
Cc1cccc(NC(=O)C2CCCN(c3nnc(-n4c(C)ccc4C)s3)C2)c1C (centres undefined)	nt	nt	-0.7	14.6µM*	-1.4%	14.6µM*
O=C(N/N=C/c1c(O)ccc2ccccc12)c1ccc[n+](CCO)c1	103.0	3.1	25.2	?	nt	29.1µM*
Cc1cc(-c2ccccc2)n(-c2cc(N/N=C/c3ccccc3O)ncn2)n1	49.5	4.7	7.1	3.26µM*	-14.8%	4.61µM*
CC(CC(=O)NCc1ccc(Cl)cc1)CC1=NS(=O)(=O)c2ccccc2N1 (centres undefined)	nt	nt	-10.6	?	-1.6%	?
CCCCCCC(CC(=O)NCc1cccnc1)CC(=O)NCc1cccnc1	-2.6	0.7	3.0	11.8%	0.9%	3.4%
CCOC(=O)c1ccc(NC(=O)CC2C(=O)N(c3ccc(F)cc3)C(=O)N2Cc2cccnc2)cc1 (centres undefined)	nt	nt	10.5	14.6µM*	0.1%	18.4µM*
COc1ccc(/C=C2/Sc3ccc(C(=O)N4CCOCC4)cc3NC2=O)cc1OC	18.6	0.3	-4.4	-25.7%	1.5%	?
O=C(O)c1ccccc1N/N=C/C1=C(N2CCOCC2)C(=C\c2ccccc2)/CC1	17.4	-5.9	-0.9	11.6µM*	nt	20.6µM*
CC(C)Nc1nc(NCc2ccccc2)c2sccc2n1	-101.2*	5.2	12.1	18.4µM*	-20.8%	9.2µM*
SMILES	IL1B secr inh	D3 antag	DRD3 agonist	TDP1 cell noCPT	ClpP mod	TDP1 cell CPT
O=C(c1cnccn1)N1CCC2(CCCN(Cc3ccncc3)C2)CC1	nt	nt	nt	-1.4%	nt	11.0%
Cc1cc(C)c(C)c(S(=O)(=O)Nc2ccccc2C(=O)NCCCn2ccnc2)c1C	-12.3	-3.0	-4.5	5.8µM*	35.5µM*	4.61µM*
COCCC(=O)N1CCC(Oc2ccc(C(=O)NCc3nccn3C)cc2)CC1	15.3	30.6	12.5	-1.6%	1.1%	-4.5%
COC(=O)c1ccc(NC(=O)c2cccc(C)c2[N+](=O)[O-])cc1	3.4	-20.4	-5.7	-17.2%	-2.0%	0.9%
CCOc1ccccc1NC(=O)CNC(=O)c1nn(-c2ccc(OC)c(OC)c2)c(=O)c2ccccc12	-7.7	82.0	17.7	9.2µM*	nt	?
CCOC(=O)c1[nH]ncc1CN1CCCC(C(=O)c2ccc(C(C)(C)C)cc2)C1 (centres undefined)	-8.4	-2.1	-19.3	?	-0.9%	?
O=C(O)c1cccc2c1-c1ccc(Cl)cc1C2	-8.8	-10.4	-14.7	-7.9%	?	-9.3%
CC(Sc1nc2ccccc2s1)C(=O)N(C)Cc1ccccc1 (centres undefined)	-66.8*	-7.1	2.5	-27.0%	-0.2%	-5.4%
Cc1cc(F)ccc1NC(=O)C1CCCN(c2nnc(-n3c(C)ccc3C)s2)C1 (centres undefined)	nt	nt	-8.4	16.4µM*	0.6%	20.6µM*
O=[N+]([O-])c1cccc(-c2nnc3ccc4ccccc4n23)c1	15.4	-20.1	-6.6	13µM*	2.0%	16.4µM*
CCN(Cc1ccc(C#CCCO)cc1)CC1CCCN(CCc2cccc(F)c2)C1 (centres undefined)	-23.2	-9.0	-11.5	20.6µM*	-0.7%	?
O=C(NNC(=O)C1CC1c1ccccc1)c1ccccc1F (centres undefined)	6.6	11.1	1.3	16.6%	1.1%	1.1%
CC(C)c1ccc2c(c1)NC(c1ccncc1)=NC(c1cccs1)=N2	nt	nt	-26.5	16.4µM*	-6.1%	?
CCOC(=O)c1sc(NC(=O)c2cc(-c3ccccc3C)nc3ccccc23)c(C#N)c1C	-83.5*	40.4	33.2*	7.31µM*	-2.5%	9.2µM*
COc1ccc(CNS(=O)(=O)c2cc(-c3cc(C)no3)ccc2OC)cc1OC	4.0	-10.7	-4.0	6.6%	-1.7%	-6.8%
CC(C)C(C)N(Cc1ccc(C(=O)O)cc1)C(=O)c1ccc2ccccc2n1 (centres undefined)	8.8	1.6	2.9	29.1%	nt	12.0%
CC12CCC(c3c(C(=O)Nc4nccs4)nn(-c4ccccc4)c31)C2(C)C (centres undefined)	-21.1	-21.6	-15.8	18.4µM*	-2.8%	16.4µM*
O=C(Cn1c(=O)c(C(F)(F)F)nc2ccccc21)Nc1cccc(Br)c1	nt	nt	-0.7	-13.2%	-4.7%	-3.8%
Cc1cccc(C)c1NC(=O)C1CCCN(S(=O)(=O)c2c(C)noc2/C=C/N(C)C)C1 (centres undefined)	nt	nt	3.3	?	-2.6%	16.4µM*

Source: PubChem
